# Assay results as given in publication PMC8384837, “Expanding the binding specificity for RNA recognition by a PUF domain”.
# Legend:
# Test in all cases: yeast three-hybrid, YBZ-1, SC-Leu-His + 0.5 mM 3-AT, 4 days
# Conditions in all cases: tags: N-Gal4 AD-HA kept; label: inside an RPR1-promoter hybrid RNA with tandem MS2 sites; ssRNA
# PUM1 PUF domain R3-RTC = PUM1 PUF domain R3-RTC (Homo sapiens, UniProt Q14671 828-1176, C935R;R936T;Q939C)
# In short: (§1)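 Sequencing with Illumina followed PCR amplification of the repeat regions from transformants grown four days on SC-Leu (input) or SC-Leu-His + 0.5 mM 3-AT (selection). The transformants were strain YBZ-1 with a LexA–MS2 coat fusion and a HIS3 reporter, carrying Pumilio-1 PUF domain libraries and matching RNA elements. The interaction score is the log change in variant frequency from input to selection, computed in log2 with a pseudocount of 1 for absent variants.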
# PUM1 PUF domain R6-AWG = target: T1, PUM1 PUF domain R6-AWG (Homo sapiens, UniProt Q14671 828-1176, N1043A;Y1044W;Q1047G)
# T1 sequence: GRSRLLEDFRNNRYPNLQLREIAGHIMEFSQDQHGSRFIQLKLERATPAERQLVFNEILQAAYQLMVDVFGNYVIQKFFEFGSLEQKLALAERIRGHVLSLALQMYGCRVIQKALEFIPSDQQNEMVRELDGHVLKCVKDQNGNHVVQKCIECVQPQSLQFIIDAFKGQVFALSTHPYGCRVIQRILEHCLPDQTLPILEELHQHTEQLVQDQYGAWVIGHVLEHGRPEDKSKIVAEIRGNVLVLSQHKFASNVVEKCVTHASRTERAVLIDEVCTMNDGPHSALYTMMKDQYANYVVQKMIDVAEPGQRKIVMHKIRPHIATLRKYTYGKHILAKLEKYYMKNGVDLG
# In short: as §1
# PUM1 PUF domain R8-RYD = PUM1 PUF domain R8-RYD (Homo sapiens, UniProt Q14671 828-1176, N1122R;Q1126D)
# In short: as §1
# PUM1 PUF domain R8-LHR = PUM1 PUF domain R8-LHR (Homo sapiens, UniProt Q14671 828-1176, N1122L;Y1123H;Q1126R)
# In short: as §1
# PUM1 PUF domain R8-DYC = PUM1 PUF domain R8-DYC (Homo sapiens, UniProt Q14671 828-1176, N1122D;Q1126C)
# In short: as §1
# PUM1 PUF domain R5-CHM = PUM1 PUF domain R5-CHM (Homo sapiens, UniProt Q14671 828-1176, R1008H;Q1011M)
# In short: as §1
# PUM1 PUF domain R2-QWL = PUM1 PUF domain R2-QWL (Homo sapiens, UniProt Q14671 828-1176, N899Q;Y900W;Q903L)
# In short: as §1
# PUM1 PUF domain R2-RKV = PUM1 PUF domain R2-RKV (Homo sapiens, UniProt Q14671 828-1176, N899R;Y900K;Q903V)
# In short: as §1
sequence,measurement,setting,value
GGCUAGAACUAGUGGAUCCCCCGGCGCCCGGCGGCUCGAGCCCGGGUAAGUGUAAUUAGUCUGCAUGCCGCCGGGCGCCAUGCCUGCAGGUCGACUCUAGAAAACAUG,binding signal,PUM1 PUF domain R3-RTC,3.59 log2 enrichment (interaction score)
GGCUAGAACUAGUGGAUCCCCCGGCGCCCGGCGGCUCGAGCCCGGGUAAGUGAAAAUAGUCUGCAUGCCGCCGGGCGCCAUGCCUGCAGGUCGACUCUAGAAAACAUG,binding signal,PUM1 PUF domain R6-AWG,2.57 log2 enrichment (interaction score)
GGCUAGAACUAGUGGAUCCCCCGGCGCCCGGCGGCUCGAGCCCGGGUAAGCGUAAAUAGUCUGCAUGCCGCCGGGCGCCAUGCCUGCAGGUCGACUCUAGAAAACAUG,binding signal,PUM1 PUF domain R8-RYD,4.23 log2 enrichment (interaction score)
same,binding signal,PUM1 PUF domain R8-LHR,4.05 log2 enrichment (interaction score)
same,binding signal,PUM1 PUF domain R8-DYC,4.43 log2 enrichment (interaction score)
GGCUAGAACUAGUGGAUCCCCCGGCGCCCGGCGGCUCGAGCCCGGGUAAGUGUAAAUAGUCUGCAUGCCGCCGGGCGCCAUGCCUGCAGGUCGACUCUAGAAAACAUG,binding signal,PUM1 PUF domain R8-LHR,2.47 log2 enrichment (interaction score)
same,binding signal,PUM1 PUF domain R5-CHM,2.96 log2 enrichment (interaction score)
GGCUAGAACUAGUGGAUCCCCCGGCGCCCGGCGGCUCGAGCCCGGGUAAGUGUAAAAAGUCUGCAUGCCGCCGGGCGCCAUGCCUGCAGGUCGACUCUAGAAAACAUG,binding signal,PUM1 PUF domain R2-QWL,5.92 log2 enrichment (interaction score)
same,binding signal,PUM1 PUF domain R2-RKV,3.51 log2 enrichment (interaction score)
GGCUAGAACUAGUGGAUCCCCCGGCGCCCGGCGGCUCGAGCCCGGGUAAGUGUAAAGAGUCUGCAUGCCGCCGGGCGCCAUGCCUGCAGGUCGACUCUAGAAAACAUG,binding signal,PUM1 PUF domain R2-RKV,4.57 log2 enrichment (interaction score)
